# Activity calls are given as the source filed them. Calls come from the whole dose curve; as a rule, active = well fitted curve in the direction sought with a large enough effect; inconclusive = small, poorly fitted or top-dose-only effect, or another doubt; inactive = no such curve, though single readings can be large or run the other way.
# Target: Hexokinase-4 (Homo sapiens) + Glucokinase regulatory protein (Homo sapiens) (UniProt P35557+Q14397)
# Test: qHTS assay for inhibitors of recombinant human GCK-GKRP interaction: HTRF assay (AID 743207);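 note: 0% = DMSO with GCK present and -100% = DMSO wells lacking GCK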
# Conditions: recombinant GCK-GKRP HTRF binding, 60 min, with sorbitol-6-phosphate; series mostly up to 57.5 µM; activity change, negative = inhibition: at the top concentration
# From the text: Glucokinase (GCK) is a glucose sensor in hepatocytes and pancreatic beta-cells. Hepatic GCK is regulated by glucokinase regulatory protein (GKRP), which is predominantly localized to the liver. GKRP binds to GCK inhibiting its activity in the fasting state while in the presence of glucose the GKRP is displaced. There is an additional layer of regulation by fructose 1-phosphate and fructose 6-phosphate, which inhibit and enhance the GCK-GKRP interaction, respectively. GCK plays a role in glucose homeostasis and there is an interest in the development of strategies to activate GCK to lower blood glucose levels in type 2 diabetes. To date the majority of effort has focused on direct activation of GCK and the assays developed herein look to activate GCK by inhibiting its binding to GKRP. A compound that inhibits the interaction of GCK with GKRP could be important for the treatment of diabetes and can also be used as a tool compound to further elucidate GCK-GKRP biology. To that end, we have developed an HTS biochemical assay using HTRF technology for to interrogate the GCK-GKRP interaction. This assay was screened against a small compound library to look for modulators of activity.
# 3 uL of 5 nM GST-GCK and 5 nM FLAG-GKRP proteins with 2 uM S6P (columns 1-2, 4-48; Millipore, Billerica, MA) are dispensed into Greiner, white solid-bottom 1536-well assay plates; columns 3 receive buffer without GCK as a control for maximum inhibition. Buffer contains 2 mM MgCl2, 25 mM KCl, 25 mM Hepes, 1 mM DTT, 0.1% Tween 20 and 0.025% BSA and the pH was adjusted to 7.1. Compounds (23 nL) are then transferred via Kalypsys pin tool equipped with 1536-pin array (10 nL slotted pins, V&P Scientific, San Diego, CA). The library compounds are in columns 5-48 and columns 1-4 serve as controls with DMSO in columns 1 and 3 and 26 mM 1:1.5 fold serial of gluckokinase activator (GKA-EMD) in column 2 and 26 mM of the glucokinase activator (GKA-EMD) in column 4. Following addition of compound, 1 uL of detection antibodies (anti-Flag XL 665 and anti-GST K in reconstitution buffer from Cisbio, Bedford, MA; 0.7 ng/well and 0.0945 ng/well, respectively) is added, and the mixture is allowed to equilibrate for 60 minutes at room temperature. Data are normalized to DMSO-treated control columns with (maximum signal) and without (minimum signal) enzyme. Plates were read on an Envision plate reader (PerkinElmer, Shelton, CT, USA) with excitation at 320 nm and dual-wavelength detection at the Fret donor wavelength (615 nm) and the FRET acceptor wavelength (665 nm).
# Sequence of Hexokinase-4 (Homo sapiens) + Glucokinase regulatory protein (Homo sapiens) (P35557 whole entry, looked up): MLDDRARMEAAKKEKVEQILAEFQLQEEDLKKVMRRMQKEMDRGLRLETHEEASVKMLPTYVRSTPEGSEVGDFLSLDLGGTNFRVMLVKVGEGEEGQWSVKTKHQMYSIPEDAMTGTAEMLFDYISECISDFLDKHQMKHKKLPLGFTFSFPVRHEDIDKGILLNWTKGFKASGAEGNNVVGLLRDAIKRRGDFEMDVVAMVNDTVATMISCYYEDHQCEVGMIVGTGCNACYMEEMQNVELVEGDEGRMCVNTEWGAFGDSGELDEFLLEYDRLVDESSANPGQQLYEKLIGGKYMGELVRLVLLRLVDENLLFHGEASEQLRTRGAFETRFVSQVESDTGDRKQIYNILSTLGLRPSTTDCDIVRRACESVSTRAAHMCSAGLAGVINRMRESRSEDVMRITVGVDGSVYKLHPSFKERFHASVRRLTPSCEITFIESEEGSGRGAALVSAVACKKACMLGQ
# Sequence of Hexokinase-4 (Homo sapiens) + Glucokinase regulatory protein (Homo sapiens) (Q14397 whole entry, looked up): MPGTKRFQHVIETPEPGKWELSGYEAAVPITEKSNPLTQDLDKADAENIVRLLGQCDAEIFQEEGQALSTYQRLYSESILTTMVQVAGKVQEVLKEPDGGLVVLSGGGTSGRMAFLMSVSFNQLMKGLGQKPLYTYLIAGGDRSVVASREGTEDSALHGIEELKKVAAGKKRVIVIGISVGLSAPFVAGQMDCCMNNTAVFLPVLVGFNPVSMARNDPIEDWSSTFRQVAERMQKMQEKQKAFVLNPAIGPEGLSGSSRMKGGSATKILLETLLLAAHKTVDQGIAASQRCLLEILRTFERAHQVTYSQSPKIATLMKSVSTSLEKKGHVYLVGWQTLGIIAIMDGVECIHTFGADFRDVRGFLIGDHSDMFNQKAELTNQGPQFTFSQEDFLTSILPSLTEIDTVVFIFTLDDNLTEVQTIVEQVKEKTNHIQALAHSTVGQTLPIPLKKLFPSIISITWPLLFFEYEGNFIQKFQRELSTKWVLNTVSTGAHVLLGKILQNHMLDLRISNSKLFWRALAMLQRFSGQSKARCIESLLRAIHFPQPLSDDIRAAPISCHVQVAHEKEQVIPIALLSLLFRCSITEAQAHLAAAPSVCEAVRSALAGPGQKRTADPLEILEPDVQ
row,SMILES,"activity change, negative = inhibition"
1,CNc1ncnc2c1ncn2[C@@H]1O[C@H](CO)[C@@H](O)[C@H]1O,-10.1% (inactive)
2,CC(C)NCC(O)COc1cccc2ccccc12 (stereo not given),-6.18% (inactive)
3,COc1ccc2c(c1)CCC1C2CC[C@@]2(C)C1CC[C@@H]2NCCCCCCN1C(=O)CCC1=O (stereo not given in full),8.36% (inactive)
4,O=C1/C(=C/c2ccsc2)CC/C1=C\c1cccs1,-7.93% (inactive)
5,CN1CCc2cc(O)c(O)cc2C(c2ccccc2)C1 (stereo not given),6.02% (inactive)
6,N#C/C(=C\c1ccc(O)c(O)c1)C(=O)c1ccc(O)c(O)c1,-0.939% (inactive)
7,CN(C)c1ccc(/C=C2\C(=O)Nc3ccccc32)cc1,-7.84% (inactive)
8,NC[C@H]1O[C@@H](n2cnc3c(N)ncnc32)[C@H](O)[C@@H]1O,8.78% (inactive)
9,NCCCCCCCCCCN,-2.32% (inactive)
10,OCC1O[C@H](O)C(Cl)C(O)C1O (stereo not given in full),-0.86% (inactive)
11,CCOC(=O)C1=C(C)NC(C)=C(C(=O)OCC)C1c1c(F)c(F)c(F)c(F)c1F,0.718% (inactive)
12,CC(C)ON([C@@H](C(=O)NO)C(C)C)S(=O)(=O)c1ccc(-c2ccccc2)cc1,-7.69% (inactive)
13,O=c1[nH]c2cc(C(F)(F)F)ccc2n1-c1cc(C(F)(F)F)ccc1O,3.3% (inactive)
14,CSc1ccccc1N1CCN(CCCCCC(=O)NC2CCCc3ccccc32)CC1 (stereo not given),-1.12% (inactive)
15,N#C/C(=C\c1ccc(-c2cc(Cl)ccc2Cl)o1)C(=O)Nc1cccc2ncccc12,1.98% (inactive)
16,NCCCS(=O)(=O)O,-12.7% (inactive)
17,CN1CCc2cc(NC(=O)Nc3cccnc3)ccc21,12% (inactive)
18,Cn1ncc(S(=O)(=O)Cc2ccccc2)c(Br)c1=O,-2.77% (inactive)
19,CN1CCC[C@H]1c1cccnc1,2.91% (inactive)
20,CCCCCCCCc1ccc(-c2ccc(C(=O)O)cc2)cc1,-9.2% (inactive)

row,SMILES,"activity change, negative = inhibition"
1,COc1ccccc1N1CCN(CCN(C(=O)c2ccc(I)cc2)c2ccccn2)CC1,-3.84% (inactive)
2,Oc1ccc(C2CNCc3sccc32)cc1O (stereo not given),-7.65% (inactive)
3,NC[C@@H]1O[C@H](C23CC4CC(CC(C4)C2)C3)Cc2c1ccc(O)c2O,-1.25% (inactive)
4,CN1CCc2cccc3c2C1Cc1ccc(O)c(O)c1-3 (stereo not given),0.579% (inactive)
5,N=C(N)SCCc1ccc(CCSC(=N)N)cc1,5.55% (inactive)
6,Cc1ccc(S(=O)(=O)/C=C/C#N)cc1,-3.51% (inactive)
7,O=C(c1ccc(OCCCc2cnc[nH]2)cc1)C1CC1,1.39% (inactive)
8,CC(C)(C=O)Cc1cc(C(C)(C)C)c(O)c(C(C)(C)C)c1,3.69% (inactive)
9,CC(COc1ccc(/C=C/c2ccccc2)cc1)[N+](C)(C)C (stereo not given),-3.49% (inactive)
10,C=CC(C)=C[C@@]1(C)SC(=O)C(C)=C1O,0.736% (inactive)
11,CN1CCc2ccccc2Cc2[nH]c3ccccc3c2CC1,1.45% (inactive)
12,O=C(CCCCCN1CCN(c2ccccc2-c2ccccc2)CC1)NC1CCCc2ccccc21 (stereo not given),-6.24% (inactive)
13,COc1cc(OC)c(/C=C2/C(=O)Nc3ccccc32)c(OC)c1,-8.62% (inactive)
14,C#C[C@]1(O)CC[C@H]2[C@@H]3CCC4=Cc5oncc5CC4(C)[C@H]3CCC21C (stereo not given in full),-6.91% (inactive)
15,Clc1ccc(N2CCN(Cc3cc4ccccn4n3)CC2)cc1,2.68% (inactive)
16,COc1cccc(C(=O)NCCN2CCN(c3ccc(Cl)cc3)CC2)c1,-8.62% (inactive)
17,O=C(c1cc(O)c(O)c([N+](=O)[O-])c1)c1ccccc1F,10.9% (inactive)
18,COc1cc(SC)ccc1C(=O)N1CCC(Cc2ccccc2)CC1,-7.66% (inactive)
19,O=C1O/C(=C/Br)CCC1c1cccc2ccccc12 (stereo not given),2.81% (inactive)
20,CCCN(CC1CC1)c1nc(C)nc(Nc2c(Cl)cc(Cl)cc2Cl)c1Cl,-9.11% (inactive)

# Source: PubChem BioAssay (NCATS)
